Measured values taken from the supplement of paper PMC8975748.
Where a name gives a salt, the structure may show the parent alone. ± gives the standard deviation of the averaged measurements.

What was measured:
[1] = test system: Saccharomyces cerevisiae BY4741 SeMeCo community; assay: mean cell size (pixel area) (pixels); higher = larger cells; details: 10 µM; 24 h; SM minimal medium
Outline: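 Mean cell pixel area per well was measured in a four-plasmid fluorescent community of Saccharomyces cerevisiae BY4741, where every plasmid complements one auxotrophy and carries a fluorescent marker. Cells from an overnight preculture at OD600 = 1.0 were diluted to OD600 = 0.3 and dispensed at 70 µl into 384-well plates acoustically predosed with drug to a final 10 µM in SM medium. Incubation lasted 24 h, followed by paraformaldehyde fixation, automated confocal imaging and analysis in Harmony. Reported figures are averaged over 3 replicates. Same SeMeCo high-content imaging drug screen: Selleck FDA-approved drugs at 10 µM, 24 h in SM medium, 384-well plates, 3 replicates.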

[2] = test system: Saccharomyces cerevisiae BY4741 SeMeCo community; assay: z-score of prototroph abundance vs DMSO median; higher = larger share of this subpopulation than in DMSO controls; details: 10 µM; 24 h; SM minimal medium; subpopulation (auxotrophy): Prototroph
Outline: (§1)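 A community of Saccharomyces cerevisiae BY4741 was built from four plasmids that each restored one auxotrophy and encoded a distinct fluorescent protein. Pre-grown overnight to OD600 1.0 and diluted to 0.3, it was dispensed at 70 µl into 384-well plates acoustically predosed with library drugs for a final 10 µM, and grown 24 h in minimal SM medium. Cells were then paraformaldehyde-fixed and imaged by automated confocal microscopy. Thresholds and autofluorescence correction came from single-auxotroph fluorescent strains, and each subpopulation's abundance was scored as a z-score relative to the vehicle-well median.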

[3] = test system: Saccharomyces cerevisiae BY4741 SeMeCo community; assay: z-score of subpopulation abundance vs DMSO median, subpopulation auxotrophic for M; higher = larger share of this subpopulation than in DMSO controls; details: 10 µM; 24 h; SM minimal medium; subpopulation (auxotrophy): M
Outline: as §1

[4] = test system: Saccharomyces cerevisiae BY4741 SeMeCo community; assay: z-score of subpopulation abundance vs DMSO median, subpopulation auxotrophic for L; higher = larger share of this subpopulation than in DMSO controls; details: 10 µM; 24 h; SM minimal medium; subpopulation (auxotrophy): L
Outline: as §1

[5] = test system: Saccharomyces cerevisiae BY4741 SeMeCo community; assay: z-score of subpopulation abundance vs DMSO median, subpopulation auxotrophic for U; higher = larger share of this subpopulation than in DMSO controls; details: 10 µM; 24 h; SM minimal medium; subpopulation (auxotrophy): U
Outline: as §1

[6] = test system: Saccharomyces cerevisiae BY4741 SeMeCo community; assay: z-score of subpopulation abundance vs DMSO median, subpopulation auxotrophic for H; higher = larger share of this subpopulation than in DMSO controls; details: 10 µM; 24 h; SM minimal medium; subpopulation (auxotrophy): H
Outline: as §1

[7] = test system: Saccharomyces cerevisiae BY4741 SeMeCo community; assay: z-score of subpopulation abundance vs DMSO median, subpopulation auxotrophic for LU; higher = larger share of this subpopulation than in DMSO controls; details: 10 µM; 24 h; SM minimal medium; subpopulation (auxotrophy): LU
Outline: as §1

[8] = test system: Saccharomyces cerevisiae BY4741 SeMeCo community; assay: z-score of subpopulation abundance vs DMSO median, subpopulation auxotrophic for LM; higher = larger share of this subpopulation than in DMSO controls; details: 10 µM; 24 h; SM minimal medium; subpopulation (auxotrophy): LM
Outline: as §1

[9] = test system: Saccharomyces cerevisiae BY4741 SeMeCo community; assay: z-score of subpopulation abundance vs DMSO median, subpopulation auxotrophic for HM; higher = larger share of this subpopulation than in DMSO controls; details: 10 µM; 24 h; SM minimal medium; subpopulation (auxotrophy): HM
Outline: as §1

[10] = test system: Saccharomyces cerevisiae BY4741 SeMeCo community; assay: z-score of subpopulation abundance vs DMSO median, subpopulation auxotrophic for HU; higher = larger share of this subpopulation than in DMSO controls; details: 10 µM; 24 h; SM minimal medium; subpopulation (auxotrophy): HU
Outline: as §1

[11] = test system: Saccharomyces cerevisiae BY4741 SeMeCo community; assay: z-score of subpopulation abundance vs DMSO median, subpopulation auxotrophic for UM; higher = larger share of this subpopulation than in DMSO controls; details: 10 µM; 24 h; SM minimal medium; subpopulation (auxotrophy): UM
Outline: as §1

[12] = test system: Saccharomyces cerevisiae BY4741 SeMeCo community; assay: z-score of subpopulation abundance vs DMSO median, subpopulation auxotrophic for HL; higher = larger share of this subpopulation than in DMSO controls; details: 10 µM; 24 h; SM minimal medium; subpopulation (auxotrophy): HL
Outline: as §1

[13] = test system: Saccharomyces cerevisiae BY4741 SeMeCo community; assay: z-score of subpopulation abundance vs DMSO median, subpopulation auxotrophic for HLU; higher = larger share of this subpopulation than in DMSO controls; details: 10 µM; 24 h; SM minimal medium; subpopulation (auxotrophy): HLU
Outline: as §1

[14] = test system: Saccharomyces cerevisiae BY4741 SeMeCo community; assay: z-score of subpopulation abundance vs DMSO median, subpopulation auxotrophic for HLM; higher = larger share of this subpopulation than in DMSO controls; details: 10 µM; 24 h; SM minimal medium; subpopulation (auxotrophy): HLM
Outline: as §1

[15] = test system: Saccharomyces cerevisiae BY4741 SeMeCo community; assay: z-score of subpopulation abundance vs DMSO median, subpopulation auxotrophic for HUM; higher = larger share of this subpopulation than in DMSO controls; details: 10 µM; 24 h; SM minimal medium; subpopulation (auxotrophy): HUM
Outline: as §1

[16] = test system: Saccharomyces cerevisiae BY4741 SeMeCo community; assay: z-score of subpopulation abundance vs DMSO median, subpopulation auxotrophic for HLUM; higher = larger share of this subpopulation than in DMSO controls; details: 10 µM; 24 h; SM minimal medium; subpopulation (auxotrophy): HLUM
Outline: as §1

[17] = test system: Saccharomyces cerevisiae BY4741 SeMeCo community; assay: z-score of subpopulation abundance vs DMSO median, subpopulation auxotrophic for LUM; higher = larger share of this subpopulation than in DMSO controls; details: 10 µM; 24 h; SM minimal medium; subpopulation (auxotrophy): LUM
Outline: as §1

Row | Structure (SMILES) | mean cell size [1] | z-score of prototroph abundance [2] | z-score of subpopulation abundance [3] | z-score of subpopulation abundance [4] | z-score of subpopulation abundance [5] | z-score of subpopulation abundance [6] | z-score of subpopulation abundance [7] | z-score of subpopulation abundance [8] | z-score of subpopulation abundance [9] | z-score of subpopulation abundance [10] | z-score of subpopulation abundance [11] | z-score of subpopulation abundance [12] | z-score of subpopulation abundance [13] | z-score of subpopulation abundance [14] | z-score of subpopulation abundance [15] | z-score of subpopulation abundance [16] | z-score of subpopulation abundance [17]
1 | N[C@@H]1CN(c2c(F)cc3c(=O)c(C(=O)O)cn([C@@H]4C[C@@H]4F)c3c2Cl)CC12CC2 [Sitafloxacin Hydrate] | 12.2 ± 0.062 | -1.39 | 0.3 | 0.29 | 1.07 | 0.2 | 0.44 | 0.69 | 0.61 | 1.54 | 1.53 | 0.18 | 0.03 | -0.5 | 0.81 | -0.03 | –
2 | C1CCN2C[C@@H]3C[C@@H](CN4CCCC[C@@H]34)[C@H]2C1 [(-)-Sparteine Sulfate] | 12.2 ± 0.3 | – | -0.03 | -0.01 | -0.7 | 1.38 | -0.85 | -0.13 | 0.08 | -0.03 | 0.01 | 1.4 | -0.52 | -0.86 | 0.1 | -0.92 | -0.1
3 | CC1=C(CC(=O)O)c2cc(F)ccc2/C1=C\c1ccc([S+](C)[O-])cc1 (stereo unspecified) [Sulindac] | 12.4 ± 0.21 | – | 0.53 | 1.59 | -1.92 | 0.69 | -0.59 | 1.7 | 0.57 | -0.74 | -1.2 | 0.1 | -0.15 | -0.2 | -0.07 | -0.02 | 0.36
4 | Nc1ccc(C(=O)O)c(O)c1 [4-Aminosalicylic acid] | 12 ± 0.19 | 2.23 | 1.33 | 0.78 | -3.36 | -0.01 | -3.37 | 0.62 | 0.06 | -3.39 | – | – | -0.27 | -0.9 | -1.3 | -0.18 | -1.15
5 | CCCc1nn(C)c2c(=O)[nH]c(-c3cc(S(=O)(=O)N4CCN(C)CC4)ccc3OCC)nc12 [Sildenafil Mesylate] | 12.2 ± 0.17 | -0.95 | -0.91 | 0.21 | – | -0.01 | 0.91 | -0.29 | -0.05 | 1.74 | 0.21 | -0.5 | 0.05 | -0.78 | 1.55 | 0.08 | 0.38
6 | C#CCC(Cc1cnc2nc(N)nc(N)c2n1)c1ccc(C(=O)N[C@@H](CCC(=O)O)C(=O)O)cc1 (stereo partly specified) [Pralatrexate] | 14.4 ± 0.34 | 0.41 | 2.68 | 3.17 | – | – | -3.34 | 3.24 | 5.98 | -3.79 | -5.43 | 4.02 | 0.5 | 4.47 | -2.23 | 1.08 | -1.33
7 | C#C[C@]1(O)CC[C@H]2[C@@H]3CCc4cc(OC5CCCC5)ccc4[C@H]3CC[C@@]21C [Quinestrol] | 12.4 ± 0.25 | -0.35 | 0.32 | 1.42 | -0.2 | 0.33 | 1.93 | -0.07 | 0.17 | 0.41 | -0.33 | 0.28 | 0.72 | 0.37 | 0.52 | 0.63 | –
8 | COc1cc(NS(=O)(=O)c2ccc(N)cc2)nc(OC)n1 [SulfadiMethoxine sodium] | 12.4 ± 0.15 | 0.53 | 0.96 | -0.99 | – | -0.13 | -0.82 | -0.45 | 0.06 | 0.29 | – | -0.28 | -0.72 | 0 | -0.22 | -0.21 | -0.37
9 | CCCCOc1cc(C(=O)NCCN(CC)CC)c2ccccc2n1 [Dibucaine HCl] | 12.3 ± 0.24 | 0.15 | -0.03 | -0.47 | – | -0.92 | -0.21 | 0.03 | -0.88 | -0.13 | 0.1 | -1.25 | -0.62 | -0.03 | 0.03 | -0.06 | -0.54
10 | O=C(O)c1cn(-c2ccc(F)cc2)c2cc(N3CCNCC3)c(F)cc2c1=O [Sarafloxacin HCl] | 12.2 ± 0.18 | 0.01 | -0.64 | -0.74 | 0.41 | -0.42 | -0.05 | 0.08 | -0.52 | – | 0.84 | – | -0.35 | -0.84 | 0.61 | -0.29 | 0.54
